Screening results: PubChem BioAssay, The Scripps Research Institute Molecular Screening Center
FBW7 act = human FBW7 E3 ligase activation, primary screen. Q969H0. AlphaScreen FBW7–phospho-cyclin E peptide binding, activator screen. normalized activity (activation), % at 26.1 µM. actives 0.13% (n = 650,000). AID 1259310; in the data active means normalized activity above about 1.9%;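 further: purified mutant Fbw7 with reduced substrate affinity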
Target sequence (Q969H0 whole entry, looked up): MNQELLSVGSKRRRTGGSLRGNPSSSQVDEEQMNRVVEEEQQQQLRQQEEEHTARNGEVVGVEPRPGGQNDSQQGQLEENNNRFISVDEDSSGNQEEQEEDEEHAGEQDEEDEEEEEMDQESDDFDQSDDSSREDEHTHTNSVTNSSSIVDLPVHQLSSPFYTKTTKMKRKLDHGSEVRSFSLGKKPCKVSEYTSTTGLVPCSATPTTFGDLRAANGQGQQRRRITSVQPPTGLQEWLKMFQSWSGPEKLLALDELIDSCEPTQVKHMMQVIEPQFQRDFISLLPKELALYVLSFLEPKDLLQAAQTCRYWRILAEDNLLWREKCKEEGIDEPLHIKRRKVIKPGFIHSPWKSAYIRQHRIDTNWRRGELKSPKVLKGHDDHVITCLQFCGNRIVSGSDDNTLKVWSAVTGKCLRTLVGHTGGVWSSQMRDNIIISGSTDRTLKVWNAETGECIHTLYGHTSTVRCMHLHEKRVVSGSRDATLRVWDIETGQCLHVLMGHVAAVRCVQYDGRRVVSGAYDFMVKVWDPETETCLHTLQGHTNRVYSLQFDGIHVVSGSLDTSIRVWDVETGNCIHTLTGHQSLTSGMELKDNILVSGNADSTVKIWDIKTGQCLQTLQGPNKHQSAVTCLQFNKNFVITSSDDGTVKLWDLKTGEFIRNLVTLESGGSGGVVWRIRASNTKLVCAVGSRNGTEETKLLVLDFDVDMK
TEAD-YAP block = TEAD-YAP interaction inhibition. HEK-TIYL cells, TEAD-Gal4/YAP UAS-luciferase luminescence. inhibition, % at 9.12 µM. actives 1.4% (n = 640,000). AID 1259422; in the data active means inhibition above about 32%;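 further: 0% = median of test compound wells and 100% = reference inhibitor wells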
GPR151 activ = activators of human GPR151. activation, % at 11.2 µM. actives 1% (n = 650,000). PathHunter beta-arrestin GPR151 cells, luminescence. Q8TDV0; in the data active means activation above about 4.9%;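 further: 0% = median of compound wells and 100% = cells with positive control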
MITF inh = inhibitors of human MITF; AlphaScreen MITF homodimerization, bead proximity signal; inhibition, % at 2.6 µM; actives 0.91% (n = 650,000); in the data active means inhibition above about 50%;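 further: 0% = vehicle wells with protein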
GPR151 conf act = human GPR151 activation, confirmation screen | GPR151 PathHunter beta-arrestin cells, luminescence, 90 min; % of EA-reagent control over plate median | shares compounds with GPR151 activ | AID 1508609 | activation, % at 11.2 µM | 6,700 tested, under 10 active;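 active means mean percent activation across replicates above the confirmation screen cutoff of 4.91%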
GPR119 counter = activates human GPR119 in a GPR151 counter-screen. actives 0.3% (n = 6,700). shares compounds with GPR151 activ. activation, % at 11.2 µM. GPR119 PathHunter beta-arrestin cells, luminescence, 90 min; 0 = compound-well median, 100 = enzyme-acceptor control;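 active means mean percent activation in the counterscreen above 29.09%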;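 further: counterscreen on off-target GPR119 to flag nonselective hits from the GPR151 activator screen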
* = called active by the depositor. Sampled rows, rich in hits. Any-hit rate of the full collection: about 3.5%.

What do the screens show for `CCc1cc(C(=O)Cc2ccc(OC)cc2)c(O)cc1O`?
FBW7 act: -0.1; TEAD-YAP block: 0.9; GPR151 activ: 0.8; MITF inh: -6.0

How did CCCCCCCC1=NN2C(=N)/C(=C/c3ccc(-c4ccccc4[N+](=O)[O-])o3)C(=O)N=C2S1 do in these assays?
FBW7 act: 0.6; TEAD-YAP block: -1.2; GPR151 activ: 5.6*; MITF inh: 4.9; GPR151 conf act: 0.1; GPR119 counter: 7.7

Results for CCOc1c(C)cc(S(=O)(=O)NCCCCN2CCOC(c3ccccc3)C2)cc1C (centres undefined) ?
FBW7 act: -0.2; TEAD-YAP block: 4.7; GPR151 activ: 11.4*; MITF inh: 7.9; GPR151 conf act: 1.3; GPR119 counter: -1.0

How did CC(C)OC(=O)CC(NC(=O)OC(C)(C)C)c1ccccc1 (centres undefined) do in these assays?
FBW7 act: 0.0; GPR151 activ: 8.1*; MITF inh: 10.4; GPR151 conf act: 0.2; GPR119 counter: 6.7

Results for CCCN1C(=O)/C(=C2\SC(=S)N(CCOC)C2=O)c2ccccc21 ?
FBW7 act: 0.0; TEAD-YAP block: 7.6; GPR151 activ: 5.6*; MITF inh: 10.9; GPR151 conf act: 0.6; GPR119 counter: -3.9

What do the screens show for `Cc1c(Cl)cccc1NC1CS(=O)(=O)CC1O` (centres undefined)?
FBW7 act: 0.1; TEAD-YAP block: 13.2; GPR151 activ: -1.9; MITF inh: 5.0

Results for Cc1ccc(S(=O)(=O)NCC(=O)OCc2nc(N)nc(Nc3ccccc3C)n2)cc1 ?
FBW7 act: 0.3; TEAD-YAP block: -9.8; GPR151 activ: -1.2; MITF inh: 9.1

Results for Cc1sc2nc(C(C)C)n3c(=O)n(Cc4ccccn4)nc3c2c1C ?
FBW7 act: -0.1; TEAD-YAP block: -2.5; GPR151 activ: 12.6*; MITF inh: -3.0; GPR151 conf act: -0.7; GPR119 counter: 1.1

How did CCC(Br)C(=O)NCCc1ccc(OC)c(OC)c1 (centres undefined) do in these assays?
FBW7 act: -0.1; TEAD-YAP block: 4.1; GPR151 activ: 5.2*; MITF inh: 0.4; GPR151 conf act: -0.7; GPR119 counter: 9.0

Results for CC(=O)c1c(C)[nH]c(C(=O)Nc2nc3c(C)cc(C)cc3s2)c1C ?
FBW7 act: 0.3; TEAD-YAP block: -7.0; GPR151 activ: 5.9*; MITF inh: 0.6; GPR151 conf act: 0.4; GPR119 counter: 9.1

How did CCOc1ccccc1/C=C1\N=C(c2cccc(C)c2)OC1=O do in these assays?
FBW7 act: 0.0; TEAD-YAP block: -10.6; GPR151 activ: 9.7*; MITF inh: 0.6; GPR151 conf act: -0.5; GPR119 counter: 0.3

Results for C=COCC(COC=C)(COC=C)COC=C ?
FBW7 act: -0.1; TEAD-YAP block: 1.4; GPR151 activ: 5.2*; MITF inh: 13.5; GPR151 conf act: 0.5; GPR119 counter: 1.1

Results for O=C(NCCCO)C(=O)NCC1OCCCN1S(=O)(=O)c1ccc(Cl)cc1 (centres undefined) ?
FBW7 act: -0.2; TEAD-YAP block: -9.3; GPR151 activ: 9.5*; MITF inh: -3.3; GPR151 conf act: 0.0; GPR119 counter: -5.9

What do the screens show for `Cc1ccc(NC(=O)N2CCCCC2C)cc1` (centres undefined)?
FBW7 act: 0.4; TEAD-YAP block: -17.4; GPR151 activ: -0.2; MITF inh: 13.3

How did CC1CCCC(N2CCN(c3ccc([N+](=O)[O-])cc3)CC2)C1 (centres undefined) do in these assays?
FBW7 act: 0.2; TEAD-YAP block: -10.4; GPR151 activ: 1.0; MITF inh: 19.9

How did O=C(C1CCN(S(=O)(=O)c2ccc(F)cc2)CC1)N1CCCCC1 do in these assays?
FBW7 act: 0.3; TEAD-YAP block: 6.7; GPR151 activ: -0.2; MITF inh: -8.1

Results for O=C(Cn1cccc1)NCc1cccs1 ?
FBW7 act: 0.1; TEAD-YAP block: -8.1; GPR151 activ: 0.1; MITF inh: 40.3

How did O=C(c1cc[n+]([O-])cc1)N1CC[C@H]2[C@H](CCCN2C(=O)/C(F)=C/c2ccccc2)C1 do in these assays?
FBW7 act: -0.1; TEAD-YAP block: -0.1; GPR151 activ: 0.1; MITF inh: 10.3

What do the screens show for `O=C(Nc1ccc(Cl)c(Cl)c1)OCc1cccc(S(=O)(=O)N2CCOCC2)c1`?
FBW7 act: 0.1; TEAD-YAP block: -4.0; GPR151 activ: 0.1; MITF inh: -2.3

What do the screens show for `COc1ccc(/C=C2/SC(=Nc3ccc(O)cc3)NC2=O)c(OC)c1OC`?
FBW7 act: -0.1; TEAD-YAP block: 0.3; GPR151 activ: 1.9; MITF inh: 0.0

How did COc1ccc(/C=C/C(=O)Nc2ccc(S(=O)(=O)Nc3cc(C)on3)cc2)cc1 do in these assays?
FBW7 act: 0.0; TEAD-YAP block: -5.0; GPR151 activ: -0.4; MITF inh: 9.6

How did O=C1NC(=S)NC(=O)C1=Cc1cccc(OC(=O)c2ccc(Cl)cc2)c1 do in these assays?
FBW7 act: 0.4; TEAD-YAP block: -1.2; GPR151 activ: 5.9*; MITF inh: 11.5; GPR151 conf act: 0.5; GPR119 counter: 10.3

How did CCN(CC)c1nc(NCCCN2CCCC2=O)nc(NCCCN2CCCC2=O)n1 do in these assays?
FBW7 act: 0.0; TEAD-YAP block: -0.3; GPR151 activ: 0.5; MITF inh: 5.5

How did Cc1cc2[nH]c(=O)c(=O)[nH]c2cc1S(=O)(=O)NC1CCC(C)CC1 (centres undefined) do in these assays?
FBW7 act: -0.1; TEAD-YAP block: -6.5; GPR151 activ: 7.4*; MITF inh: 2.1; GPR151 conf act: 0.8; GPR119 counter: 2.6

How did O=C(CSc1nc2ccsc2c(=O)n1Cc1ccco1)NCc1ccccc1 do in these assays?
FBW7 act: -0.2; TEAD-YAP block: -17.0; GPR151 activ: 2.7; MITF inh: -5.8

What do the screens show for `CCOC(=O)c1cnc2ccc(C)cc2c1Nc1ccc(N(CC)CC)cc1`?
FBW7 act: -0.5; TEAD-YAP block: 0.8; GPR151 activ: 3.8; MITF inh: 12.6

How did COc1ccc(CNC(=O)CCCc2nc3ccccc3c(=O)[nH]2)cc1 do in these assays?
FBW7 act: 0.3; TEAD-YAP block: -2.3; GPR151 activ: 6.3*; MITF inh: -3.0; GPR151 conf act: 1.2; GPR119 counter: 5.6

Results for COc1cccc(CCC(=O)N2CCCC(N3CCC(CO)CC3)C2)c1 (centres undefined) ?
FBW7 act: 0.0; TEAD-YAP block: 9.7; GPR151 activ: 8.1*; MITF inh: 12.5; GPR151 conf act: -0.4; GPR119 counter: -9.6

Results for CC1CCCN(C(=O)C2CCN(Cc3ccccn3)CC2)C1 (centres undefined) ?
FBW7 act: -0.2; TEAD-YAP block: 3.7; GPR151 activ: 2.5; MITF inh: 18.1

Results for O=c1[nH]c(N/N=C/c2cc([N+](=O)[O-])ccc2O)nnc1Cc1ccccc1 ?
FBW7 act: -0.2; TEAD-YAP block: 3.1; GPR151 activ: 6.2*; MITF inh: 41.9; GPR151 conf act: 0.9; GPR119 counter: 2.2

What do the screens show for `Cc1ccc(NC(=O)CCCCCN2C(=O)c3ccccc3C2=O)cc1`?
FBW7 act: 0.9; TEAD-YAP block: 11.2; GPR151 activ: 0.6; MITF inh: 5.5

What do the screens show for `Cc1ccc(-c2csc(NC(=O)c3ccc(S(=O)(=O)N4CCOCC4)cc3)n2)o1`?
FBW7 act: -0.3; TEAD-YAP block: 28.0; GPR151 activ: -0.6; MITF inh: 0.6

How did c1ccc(N2CCN(Cc3nnnn3Cc3cccs3)CC2)cc1 do in these assays?
FBW7 act: 0.1; TEAD-YAP block: -2.4; GPR151 activ: 0.7; MITF inh: -0.8
